Hits are enriched below; roughly 19% of the tested compounds scored in any of these assays.
IL-1B inflam inh: inflammasome signaling inhibition, IL-1 beta readout. THP-1 LPS/ATP IL-1B secretion, AlphaLISA, 16 h; active compounds read low. activity change, % at 57.5 µM. actives 4.7% (n = 360,000); in the data active = activity change below about -50%; inconclusive = mostly about -30% to -49%
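THP-1 cells pretreated 1 hr with compounds (up to 57.5 uM final), then stimulated with LPS (250 ng/mL final) plus ATP (1.25 mM final); secreted IL-1B measured by AlphaLISA after 16 hr, decreased signal indicating inhibition.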
TDP1 cell noCPT: qHTS for Inhibitors of human tyrosyl-DNA phosphodiesterase 1 (TDP1): qHTS in cells in absence of CPT; DT40 Tdp1-/- hTDP1 cells, no CPT, ATP luminescence, 48 h; Potency, µM (doses to about 46.2 µM), for inactives: at the highest dose activity change, negative = growth inhibition, most hits filed as inhibitors; actives 15% (n = 420,000); AID 686978, 2013; also: potency is read from the fitted curve at half-maximal effect; nearly all actives have a fitted effect of over 55% in size
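No-CPT arm: Tdp1-/-;hTDP1 DT40 cells (400/well) plus compounds, incubated ≥48 hr at 37 °C. Readout CellTiter-Glo luminescence.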
HT1080-NT tox: kills 2HG-producing HT-1080-NT fibrosarcoma cells | HT-1080-NT fibrosarcoma viability, CellTiter-Glo ATP luminescence, 48 h | Potency, µM (series often up to 46.1 µM), without a hit: top-dose activity, negative = less viability, actives largely listed as cytotoxic | actives 1.6% (n = 360,000);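 also: NT is the 2HG producing partner of a matched IDH1 knockdown line; potency is read from the fitted curve at half-maximal effect; 0% = DMSO-treated cells and -100% = media-only wells without cells; nearly all actives have a fitted effect of over 55% in size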
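HT-1080-NT; 750 cells/well; 5% FBS RPMI; 48 h compound, 37 degrees C; CellTiter-Glo luminescence; curve fitting and curve-class assignment.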
DT40 TDP1 CPT: DT40-hTDP1 cell growth loss with CPT | chicken DT40 Tdp1-/-;hTDP1 cells + 20 nM CPT, ATP luminescence, 48 h | Potency, µM (highest dose often 46.2 µM), inactives show at the top dose activity change, negative = growth inhibition, usual class: inhibitors | actives 12% (n = 420,000) | AID 686979; also: potency is read from the fitted curve at half-maximal effect; nearly all actives have a fitted effect of over 55% in size
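Cell growth measured by CellTiter-Glo luminescence after a minimum 48 h, 37 C compound exposure with 20 nM CPT in Tdp1-knockout DT40 cells stably expressing hTDP1, seeded 400/well; qHTS titration format.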
ELG1 repair inh: ELG1-dependent DNA repair inhibition. Potency, µM (titrated, usually from 46.1 µM), without a hit: top-dose activity change, negative = inhibition, hits mostly inhibitors. actives 2.3% (n = 330,000). HEK293T ELG1-luciferase reporter, luminescence, 16 h; DNA damage induced by 5-fluorouridine; also: potency is read from the fitted curve at half-maximal effect; nearly all actives have a fitted effect of over 55% in size
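DMSO vehicle served as the neutral condition. Each well held 2,000 cells given 5-fluorouridine plus compound; after 16 hr at 37 °C/5% CO2, ONE-Glo was added and luciferase measured 30 min later.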
HT1080 IDH1KD tx: toxicity to HT-1080 IDH1 knockdown cells (counter line); Potency, µM (top dose mostly 46.1 µM), without a hit: at the top dose activity, negative = toxicity, hits mostly cytotoxic; actives 2% (n = 360,000); AID 686971; HT-1080 IDH1 knockdown viability, ATP luminescence, 48 h;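 also: potency is read from the fitted curve at half-maximal effect; 0% = DMSO wells and -100% = cell-free medium wells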
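HT-1080-IDH1KD cells (IDH1 knocked down), 750/well in RPMI with 5% FBS, treated with compound 48 h at 37 degrees C. Viability by CellTiter-Glo luminescence, normalised to DMSO and no-cell wells; concentration-response curves classed.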
An asterisk follows results filed as active; ? = inconclusive; . = no result shown; [ ] = another dose, or the depositor's remark. Unless noted, calls follow the shape of the dose curve; as a rule, active = well fitted curve in the direction sought with a large enough effect; inconclusive = small, poorly fitted or top-dose-only effect, or another doubt; inactive = no such curve, though single readings can be large; an effect the other way counts as inactive or inconclusive. Unless noted, % is scaled to controls: 0 for no effect and ±100 for the full control effect.

SMILES	IL-1B inflam inh	TDP1 cell noCPT	HT1080-NT tox	DT40 TDP1 CPT	ELG1 repair inh	HT1080 IDH1KD tx
Cc1cc(C(=O)Nc2nncs2)oc1C	-0.6	3.6%	2.9%	-2.2%	21.1%	-1.8%
COc1cc(NC(=O)Cn2c(=O)n(Cc3ccco3)c(=O)c3sc4ccccc4c32)cc(OC)c1	.	-28.7%	.	-20.8%	.	.
COc1ccc(S(=O)(=O)NCCc2ccccc2)cc1	15.0	-14.1%	-13.7%	-2.8%	?	-3.3%
O=C1N(Cc2cccc(Cl)c2)C[C@@H]2C[C@@H](c3ccco3)N3CCC[C@@]123	4.4	-10.9%	1.3%	20.3%	-0.7%	20.9%
CCCOc1ccc(C(=O)Nc2ccc3c(c2)OCCO3)cc1	-17.9	-17.8%	-0.2%	-17.6%	?	-11.0%
CN1CC[C@H](CN2c3ccccc3Sc3ccccc32)C1	.	12.6µM*	.	?	.	.
COc1ccc(C(=O)/C=C/c2ccc(O)cc2)c2c1CC(O)C(C)(C)O2 (stereo not drawn)	-92.5*	16.4µM*	-1.8%	?	23.1µM*	-2.6%
CCOc1ccccc1N(C)C(=O)C1CCCN(c2ncnc3onc(-c4ccc(F)cc4)c23)C1 (stereo not drawn)	.	8.2µM*	.	11.6µM*	.	.
Cc1ccccc1COc1cccn2c(N(C)C(=O)CCC3CCCC3)c(C)nc12	-56.7*	23.1µM*	?	?	.	?
O=C(CSc1nc(=O)n2ccccc2n1)N1CCN(c2ccccc2)CC1	-12.0	?	1.6%	4.8%	-3.9%	1.9%
COc1cccc(C(=O)NCc2cn3cccc(C)c3n2)c1	.	-15.1%	.	-3.8%	.	.
Cc1cccc(C(=O)NNC(=O)C2CC2)c1	0.0	18.1%	-1.1%	-2.3%	-1.5%	7.4%
Cc1nc(-c2coc3c(O)c(O)ccc3c2=O)cs1	.	3.8%[9.04 µM]	.	-17.9%[9.04 µM]	.	.
CC(=O)NCCNC(=O)C1(C)Cc2c(-c3ccc(NC(C)=O)cc3)ccnc2O1 (stereo not drawn)	29.1	?	5.8%	-1.3%	.	24.8%
CCO[C@@H]1OC(C(N)=O)=C[C@H](c2coc3ccccc3c2=O)[C@H]1CCCO	5.7	-5.1%	-0.4%	15.5%	9.9%	4.0%
Cc1ccccc1C(=O)Nc1ccc(N2CCCC2)cc1	-55.1*	-1.0%	-2.7%	?	?	1.0%
COc1ccc(CN(CCC(c2ccc(F)cc2)C2CCOC(C)(C)C2)C(=O)c2ccco2)cc1 (stereo not drawn)	-103.2*	16.4µM*	?	20.6µM*	10.3µM*	25.9µM*
C=CCOc1nc2c(c(=O)n(C)c(=O)n2C)n1Cc1ccccc1	.	18.4µM*	-0.8%	25.9µM*	?	1.0%
CCO[C@@H]1OC(C(=O)N2CCN(Cc3ccc4c(c3)OCO4)CC2)=C[C@H](c2coc3ccccc3c2=O)[C@H]1CCCO	-24.9	18.4µM*	1.4%	16.4µM*	?	-1.7%
CCOc1ccccc1CNC(=O)c1oc2c(c1C)-c1[nH]ncc1CC2	.	16.4µM*	.	16.4µM*	.	.
CC[C@H]1C(=O)[C@@H](Cc2ccccc2)[C@@H]2CCN3C(=O)CCC[C@H]1[C@H]23	38.6	1.1%	15.1%	-12.2%	.	11.5%
Cn1c(N)c(C(=O)CSc2nc(C3CC3)n(-c3ccccc3)n2)c(=O)n(C)c1=O	17.0	?	-4.1%	-15.3%	-11.8%	-3.3%
CCO[C@@H]1OC(C(=O)N2CCN(Cc3ccccc3)CC2)=C[C@H](c2coc3ccccc3c2=O)[C@H]1CCCO	2.2	7.31µM*	-2.8%	8.2µM*	-16.6%	-5.3%
O=c1c2ccccc2nc(/C=C/c2ccc3c(c2)OCO3)n1CCCO	-56.2*	?	?	-3.5%	-6.1%	6.51µM*
CC1(C(=O)Nc2cnc3ccccc3c2)CCN1Cc1cc2ccccc2o1 (stereo not drawn)	-0.1	14.6µM*	-18.9%	13µM*	.	?
CCc1ccc(CCC(=O)Nc2sc3c(c2C#N)CCCC3)o1	32.0	3.55µM*	3.98µM*	5.01µM*	?	4.47µM*

Compound activity as filed in PubChem BioAssay.
